Test results from article PMC5540273 (PLoS ONE, 2017).

System: FGR
Conditions: concentration: 1 μM, replicates: in singlicate; n = 1
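Also: KINOMEscan kinase panel screen.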

Compound | %Inh [%]
C[C@@H]1CC[C@H](C(=O)NC2CCCCC2)CN1c1cc(-c2ccc3c(N)n[nH]c3c2)nc(N)n1 [GSK2291363] | 27
Cc1nc(N(C)[C@H]2CN(C(=O)CC#N)CC[C@H]2C)c2cc[nH]c2n1 | 6
Nc1nccc2scc(-c3ccc4c(c3)CCN4C(=O)Cc3ccccc3)c12 [GSK2576924] | 22
COc1cc(OC)cc(-c2cc3cnc(N)nc3nc2NC(=O)NC(C)(C)C)c1 | 0
O=C(Nc1n[nH]c2cc(-c3ccccc3F)ccc12)C1CC1 [SB-733371] | 14
CCCNC(=O)Nc1ccc(Oc2ncnc3ccn(C)c23)cc1 | 0
COc1cc2ncn(-c3cc(OCc4ccncc4Br)c(C(N)=O)s3)c2cc1OC [GW854278] | 20
Cc1nn2c(=O)cc(N3CCOCC3)nc2n1Cc1cccc(Cl)c1Cl [GSK2342769] | 24
Cc1c(Cn2c(C)nn3c(=O)cc(N4CCO[C@H](C)C4)nc23)cccc1C(F)(F)F [GSK2373690] | 0
COc1cc2nccc(Nc3ccc(OCc4ccc(NC(C)=O)cc4)cc3)c2cc1OC.Cl [GW440135] | 29
Cc1cccc(-c2nc(Nc3ccc4c(cnn4C)c3)c3ccccc3n2)n1 [GW876731] | 0
CCCC(=O)Nc1n[nH]c2ncc(-c3cccc4ccccc34)cc12 [SB-642057] | 10
FC(F)(F)c1ccc(-c2ncn(CCCN3CCOCC3)c2-c2ccncc2)cc1 [SB-217780] | 11
OCCCNc1nccc(-c2c(-c3cccc(C(F)(F)F)c3)nn3cc(C(F)(F)F)ccc23)n1 [GW630813] | 16
COc1cc(Nc2nccc(N3CCC(NC(=O)C4COc5ccccc5O4)C3)n2)cc(OC)c1OC (centres unmarked) [GSK1379761] | 33
CCc1ccc(-c2ccc3c(c2)-c2nn(C)cc2S(=O)(=O)N3C)cc1 | 0
COc1cc(Nc2nccc(N3CCC(NC(=O)C(C)c4ccc(Cl)cc4)C3)n2)cc(OC)c1OC (centres unmarked) [GSK1379757] | 26
CCS(=O)c1ccc(-c2coc3ccc(-c4nnc(C)o4)cc23)cc1 (centres unmarked) | 0
O=C1NC(=O)C(c2ccccc2)=C1Nc1cccc(O)c1 [SB-390534] | 0

Compound | %Inh [%]
COc1cccc(-n2cnc3c(N)ncnc32)c1 [SKF-97416] | 0
COc1cc2ncn(-c3cc(OCc4ccncc4)c(C(N)=O)s3)c2cc1OC [GSK336313] | 28
COC(=O)c1c(-c2ccccc2)c2cc(Br)ccc2c(=O)n1Cc1ccc(S(C)(=O)=O)cc1 | 13
Nc1ncnc2c1ncn2-c1cccc(F)c1 [SKF-97560] | 0
Nc1n[nH]c2nnc(-c3ccccc3)c(-c3ccccc3)c12 [GW554060] | 7
Cc1ccc(-c2ccc3c(ccc4sc5c(c43)NC[C@@H](C)N=C5N(C)C)n2)cn1 | 1
COc1cc2ncn(-c3cc(OCc4ccc(S(C)(=O)=O)cc4)c(C(N)=O)s3)c2cc1OC [GW869979] | 0
Cl.NS(=O)(=O)c1cccc(Nc2cc(-c3ccc(F)cc3)n[nH]2)c1 [GW824645] | 0
COc1cccc(C2=C(N(C)c3ccccc3)C(=O)NC2=O)c1 [SB-334865] | 13
CCn1c(-c2ccoc2)nc2cnccc21 [SB-733887] | 10
COc1cc2nccc(Nc3cccc(Oc4ccccc4)c3)c2cc1OC.Cl [GW284543] | 25
CCC(=O)c1c(-c2ccccc2)c2cc(Cl)ccc2c(=O)n1Cc1cc(S(C)(=O)=O)n(CC(N)=O)n1 | 0
CCn1c(-c2nonc2N)nc2ccccc21 [SB-693162/GW549034] | 0
CN(C)c1cc(-c2ccc3c(N)n[nH]c3c2)nc(N)n1 [GSK2219329] | 19
Cc1ccccc1COc1cc(-n2cnc3cc(Cl)ccc32)sc1C(N)=O [GW813349] | 9
Cl.c1ccc(Cn2cnc3cc(Nc4ncnc5ccccc45)ccc32)cc1 [GW272142] | 23
Nc1ncnc2c1ncn2-c1cccc2ccccc12 [SKF-97184] | 6
COc1ccc(CNC(=O)NC2CCN(c3ccnc(Nc4ccc(F)cc4)n3)C2)cc1 (centres unmarked) [GSK1379706] | 19

System: FLT1
Conditions: concentration: 1 μM, replicates: in singlicate; n = 1

Compound | %Inh [%]
C[C@@H]1CC[C@H](C(=O)NC2CCCCC2)CN1c1cc(-c2ccc3c(N)n[nH]c3c2)nc(N)n1 [GSK2291363] | 35
Cc1nc(N(C)[C@H]2CN(C(=O)CC#N)CC[C@H]2C)c2cc[nH]c2n1 | 0
Nc1nccc2scc(-c3ccc4c(c3)CCN4C(=O)Cc3ccccc3)c12 [GSK2576924] | 22
COc1cc(OC)cc(-c2cc3cnc(N)nc3nc2NC(=O)NC(C)(C)C)c1 | 38
O=C(Nc1n[nH]c2cc(-c3ccccc3F)ccc12)C1CC1 [SB-733371] | 29
CCCNC(=O)Nc1ccc(Oc2ncnc3ccn(C)c23)cc1 | 0
COc1cc2ncn(-c3cc(OCc4ccncc4Br)c(C(N)=O)s3)c2cc1OC [GW854278] | 0
Cc1nn2c(=O)cc(N3CCOCC3)nc2n1Cc1cccc(Cl)c1Cl [GSK2342769] | 27
Cc1c(Cn2c(C)nn3c(=O)cc(N4CCO[C@H](C)C4)nc23)cccc1C(F)(F)F [GSK2373690] | 22
COc1cc2nccc(Nc3ccc(OCc4ccc(NC(C)=O)cc4)cc3)c2cc1OC.Cl [GW440135] | 83
Cc1cccc(-c2nc(Nc3ccc4c(cnn4C)c3)c3ccccc3n2)n1 [GW876731] | 0
CCCC(=O)Nc1n[nH]c2ncc(-c3cccc4ccccc34)cc12 [SB-642057] | 10
FC(F)(F)c1ccc(-c2ncn(CCCN3CCOCC3)c2-c2ccncc2)cc1 [SB-217780] | 22
OCCCNc1nccc(-c2c(-c3cccc(C(F)(F)F)c3)nn3cc(C(F)(F)F)ccc23)n1 [GW630813] | 24
COc1cc(Nc2nccc(N3CCC(NC(=O)C4COc5ccccc5O4)C3)n2)cc(OC)c1OC (centres unmarked) [GSK1379761] | 23
CCc1ccc(-c2ccc3c(c2)-c2nn(C)cc2S(=O)(=O)N3C)cc1 | 0
COc1cc(Nc2nccc(N3CCC(NC(=O)C(C)c4ccc(Cl)cc4)C3)n2)cc(OC)c1OC (centres unmarked) [GSK1379757] | 40
CCS(=O)c1ccc(-c2coc3ccc(-c4nnc(C)o4)cc23)cc1 (centres unmarked) | 0
O=C1NC(=O)C(c2ccccc2)=C1Nc1cccc(O)c1 [SB-390534] | 2

Compound | %Inh [%]
COc1cccc(-n2cnc3c(N)ncnc32)c1 [SKF-97416] | 0
COc1cc2ncn(-c3cc(OCc4ccncc4)c(C(N)=O)s3)c2cc1OC [GSK336313] | 19
COC(=O)c1c(-c2ccccc2)c2cc(Br)ccc2c(=O)n1Cc1ccc(S(C)(=O)=O)cc1 | 0
Nc1ncnc2c1ncn2-c1cccc(F)c1 [SKF-97560] | 22
Nc1n[nH]c2nnc(-c3ccccc3)c(-c3ccccc3)c12 [GW554060] | 20
Cc1ccc(-c2ccc3c(ccc4sc5c(c43)NC[C@@H](C)N=C5N(C)C)n2)cn1 | 1
COc1cc2ncn(-c3cc(OCc4ccc(S(C)(=O)=O)cc4)c(C(N)=O)s3)c2cc1OC [GW869979] | 0
Cl.NS(=O)(=O)c1cccc(Nc2cc(-c3ccc(F)cc3)n[nH]2)c1 [GW824645] | 0
COc1cccc(C2=C(N(C)c3ccccc3)C(=O)NC2=O)c1 [SB-334865] | 16
CCn1c(-c2ccoc2)nc2cnccc21 [SB-733887] | 9
COc1cc2nccc(Nc3cccc(Oc4ccccc4)c3)c2cc1OC.Cl [GW284543] | 24
CCC(=O)c1c(-c2ccccc2)c2cc(Cl)ccc2c(=O)n1Cc1cc(S(C)(=O)=O)n(CC(N)=O)n1 | 0
CCn1c(-c2nonc2N)nc2ccccc21 [SB-693162/GW549034] | 0
CN(C)c1cc(-c2ccc3c(N)n[nH]c3c2)nc(N)n1 [GSK2219329] | 20
Cc1ccccc1COc1cc(-n2cnc3cc(Cl)ccc32)sc1C(N)=O [GW813349] | 5
Cl.c1ccc(Cn2cnc3cc(Nc4ncnc5ccccc45)ccc32)cc1 [GW272142] | 16
Nc1ncnc2c1ncn2-c1cccc2ccccc12 [SKF-97184] | 0
COc1ccc(CNC(=O)NC2CCN(c3ccnc(Nc4ccc(F)cc4)n3)C2)cc1 (centres unmarked) [GSK1379706] | 21
